The OligoGym collection

These sequences were tested against APOL1 (assay: pooled miR-30 sensor sort-seq; sequence = guide strand). Conditions: shRNA.
Note: reference of the scale not given here.

Row | Sequence | sensor-assay potency score (higher = more potent)
1 | TAGCTTCTCCTCCAGCTCCTGA | -0.925
2 | TTTGAGGATCTCCAGTATCTGT | -1.27
3 | TTTGTTGCACCCTCGCTCCAGC | -0.393
4 | TTGTCTTGCAAGGTTGTCCAGA | -0.407
5 | TCAAGCTCACTTTTCAACCGAG | -0.112
6 | TTTTGTTGCACCCTCGCTCCAG | -0.279
7 | TTGTCTTTCATGATCATTTGTC | 0.325
8 | TTCATTAACCCTCTCCACCTGT | -0.144
9 | TTAGTCTAAAGTAAACTGCTTC | -0.132
10 | TATCCAACTGTTCTAACTCTTG | -1.08
11 | TATCGTGCCAGTTTTTGTCTTT | -0.367
12 | TAACTCTTGGGCTTTCTCCATT | -0.755

What follows are sequences tested against APTX in the same assay as above. Conditions: shRNA.

Row | Sequence | sensor-assay potency score (higher = more potent)
13 | TTTCTTATCAGTGATCTTGGTC | -0.281
14 | TGGAAGTCTGATTCGCTGGTGC | -0.603
15 | TTATCAGTGATCTTGGTCTCTG | -0.647
16 | TATCAGTGATCTTGGTCTCTGG | -0.564
17 | TTGCTGTCGAGAACATTTCTTA | -0.631
18 | TCAGTGATCTTGGTCTCTGGGC | -0.249
19 | TATAGAATCACTGTTGCCTGAT | 0.198

What follows are sequences tested against ARF4 in the same assay as above. Conditions: shRNA.

Row | Sequence | sensor-assay potency score (higher = more potent)
20 | TTTATCAAACATGTCCTTGGTT | 0.237
21 | TTTGTTTGCAAAAAGTAGCAGC | -0.61
22 | TTCTGTTACGAAGAGACTGAAG | -1.25
23 | TACAGAATGGTTGTCTTGCCAG | -0.56
24 | TTCTATCTTGACCACCAACATC | -1.78
25 | TAATTTTGTTGTAACAAGCCTA | -0.0701
26 | TTCCACATTAAAACCAATGGTA | -0.547
27 | TTGTCTTGCCAGCAGCATCCAA | -0.778
28 | TAATTCTATCTTGACCACCAAC | -1.26
29 | TTTCACGATCGTTGCTATCTAC | 0.0471
30 | TACTGTGAAACAAATGTTCTTA | 0.474
31 | AATTTTATCAAACATGTCCTTG | -0.486
32 | TTTATCTGTCATTTCACTGATG | -0.303
33 | TATCTTGACCACCAACATCCCA | -1.07
34 | TTATACAGAATGGTTGTCTTGC | 0.842
35 | TTGTGTTGCACAAGTGGCTTGA | 0.462
36 | TTATCAAACATGTCCTTGGTTA | -0.479
37 | TTGACAGCCAGTCAAGTCCTTC | -0.84
38 | TTGAACATACCATGTTCTGTTA | -0.718
